Results filed as inconclusive are left out. A number with no mark means an inactive call. Calls follow the shape of the dose curve; as a rule, active = well fitted inhibition curve with a large enough effect; inconclusive = small, poorly fitted or top-dose-only effect; inactive = flat fitted curve, though single readings scatter.
Biological target: Lysine-specific demethylase 5B (Homo sapiens) (UniProt Q9UGL1)
Assay: Optimization screen for KDM5B Histone Demethylases FDH coupled qHTS against the LOPAC library (AID 1347166); also: 0% is about no effect
Conditions: KDM5B demethylation, FDH-coupled NADH fluorescence (FDH is formaldehyde dehydrogenase); series mostly up to 57.5 µM; activity, negative = inhibition: at the top concentration
How it was run: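 KDM5BDeltaAP (200nM final) in 50mM HEPES pH 7.5, 0.01% Tween-20 was preincubated with compound for 10 min at room temperature. A substrate mix of 12.5uM H3K4Me3, 25uM a-ketoglutarate, ascorbate, Fe2+, NAD+ and formaldehyde dehydrogenase was then added. NADH fluorescence (340/450 nm) was read initially and after 30 min.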

Chain of Lysine-specific demethylase 5B (Homo sapiens) (Q9UGL1 whole entry, looked up): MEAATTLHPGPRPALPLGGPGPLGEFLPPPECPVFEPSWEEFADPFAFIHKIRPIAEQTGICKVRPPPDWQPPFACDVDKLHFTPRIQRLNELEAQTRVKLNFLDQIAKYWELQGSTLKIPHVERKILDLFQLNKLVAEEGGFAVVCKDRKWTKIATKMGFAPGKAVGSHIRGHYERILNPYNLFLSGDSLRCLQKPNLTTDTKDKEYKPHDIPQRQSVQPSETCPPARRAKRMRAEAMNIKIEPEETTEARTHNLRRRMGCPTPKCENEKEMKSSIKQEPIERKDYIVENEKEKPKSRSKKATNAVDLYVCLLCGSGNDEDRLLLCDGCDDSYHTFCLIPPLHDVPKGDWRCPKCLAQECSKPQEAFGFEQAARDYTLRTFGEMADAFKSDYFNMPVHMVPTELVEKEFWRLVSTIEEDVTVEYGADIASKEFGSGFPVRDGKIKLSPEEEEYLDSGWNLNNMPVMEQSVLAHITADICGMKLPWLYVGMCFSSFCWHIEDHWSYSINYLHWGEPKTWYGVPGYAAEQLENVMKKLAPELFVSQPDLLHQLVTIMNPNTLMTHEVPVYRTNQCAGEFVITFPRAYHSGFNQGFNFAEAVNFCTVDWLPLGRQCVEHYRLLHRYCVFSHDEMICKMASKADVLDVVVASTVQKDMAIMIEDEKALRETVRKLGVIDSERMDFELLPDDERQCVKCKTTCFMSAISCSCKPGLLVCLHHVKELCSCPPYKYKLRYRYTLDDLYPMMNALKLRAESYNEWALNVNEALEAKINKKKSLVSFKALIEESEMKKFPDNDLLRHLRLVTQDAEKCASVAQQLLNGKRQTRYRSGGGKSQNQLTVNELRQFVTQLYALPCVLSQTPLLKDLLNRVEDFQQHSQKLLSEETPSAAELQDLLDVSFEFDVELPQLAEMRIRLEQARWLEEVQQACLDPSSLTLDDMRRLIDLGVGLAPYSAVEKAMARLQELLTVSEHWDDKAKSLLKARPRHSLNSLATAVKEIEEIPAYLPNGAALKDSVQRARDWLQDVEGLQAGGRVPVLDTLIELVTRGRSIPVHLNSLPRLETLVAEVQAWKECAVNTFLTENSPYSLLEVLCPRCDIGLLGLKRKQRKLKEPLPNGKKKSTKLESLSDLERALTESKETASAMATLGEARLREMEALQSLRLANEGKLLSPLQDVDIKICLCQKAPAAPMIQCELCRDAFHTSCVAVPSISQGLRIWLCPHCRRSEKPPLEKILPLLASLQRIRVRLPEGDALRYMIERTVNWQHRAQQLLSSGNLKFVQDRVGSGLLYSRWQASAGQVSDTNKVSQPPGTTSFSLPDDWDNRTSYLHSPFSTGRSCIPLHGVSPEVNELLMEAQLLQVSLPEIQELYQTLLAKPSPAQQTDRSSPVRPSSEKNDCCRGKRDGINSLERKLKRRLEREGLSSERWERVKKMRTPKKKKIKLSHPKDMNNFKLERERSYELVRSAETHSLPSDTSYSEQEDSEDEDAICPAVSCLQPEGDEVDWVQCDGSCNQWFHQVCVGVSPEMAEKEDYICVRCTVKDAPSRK

| Compound | activity, negative = inhibition [%] |
| --- | --- |
| COc1ccc2c(c1)c(CCN1CCOCC1)c(C)n2C(=O)c1cccc(Cl)c1Cl | -11 |
| COc1ccc(CNC(=O)/C=C/c2ccc3[nH]cc(CCN(C)C)c3c2)cc1 | -15.2 |
| Cc1cc([C@@H]2CCCN2C)on1 | -5.97 |
| Clc1cc(I)cc(Cl)c1NC1=NCCN1 | -4.43 |
| CC(C)(C)c1cc(C=C(C#N)C#N)cc(C(C)(C)C)c1O | -23 |
| O=[N+]([O-])c1ccc2nc(N3CCNCC3)ccc2c1 | -14.6 |
| CCCN1CCC[C@@H](c2cccc(O)c2)C1 | -4.19 |
| N[C@@H](Cn1ccc(=O)[nH]c1=O)C(=O)O | 0.51 |
| CCOC(=O)c1ncn2c1[C@@H]1CCCN1C(=O)c1cc(OC)ccc1-2 | -4.6 |
| CCCN(CCC)C1CCc2cccc(O)c2C1 (stereo not given) | -0.0391 |
| CC(N)Cc1c[nH]c2ccc(O)cc12 (stereo not given) | -12.9 |
| CC(=O)NBr | -2.75 |
| CC(C)[C@@]1(NC(=O)[C@@H]2C[C@@H]3c4cccc5[nH]cc(c45)C[C@H]3N(C)C2)O[C@@]2(O)[C@@H]3CCCN3C(=O)[C@H](Cc3ccccc3)N2C1=O | 6.95 |
| CCCN(CCC)[C@@H]1CCc2cccc(O)c2C1 | -4.29 |
| CCCn1c(=O)c2[nH]c(C3CCCC3)nc2n(CCCOC(=O)c2ccc(S(=O)(=O)F)cc2)c1=O | -7.05 |

Source: PubChem BioAssay (NCATS)
